High-throughput results as filed in PubChem.
Compounds with a hit are over-represented: about 4% of the library has one in this group of screens.
TROY signal inh: inhibitors of TROY-dependent NF-kB signaling; Q293 LMP1-TROYcd NF-kB luciferase reporter, 4 h; inhibition, % at 10 µM; 360,000 tested, 0.98% active; AID 1347056;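 active means compounds whose plate-normalised and pattern-corrected inhibition of the luciferase reporter signal at the single screening dose is 50% or more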
CF NFkB block: cystic fibrosis NF-kB activation inhibition | KKLEB NF-kB-GFP reporter, PAF-induced, GFP fluorescence overnight | inhibition, % at 5 µM | 360,000 tested, 0.86% active;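 active means at least 50% inhibition at 5 µM, scaled per plate between neutral and stimulator controls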;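 further: PAF is a Pseudomonas aeruginosa culture filtrate used as stimulus; plate controls were PAF-stimulated DMSO wells for no effect and unstimulated DMSO wells for full effect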
TWEAK Fn14 block: TWEAK-Fn14 signaling inhibition; inhibition, % at 10 µM; 360,000 tested, 2% active; TWEAK-stimulated Fn14 reporter cells, luciferase luminescence, 8 h; AID 1159606; in the data active means inhibition above about 50%
HIF-2a block: HIF-2a inhibition. 786-0 RCC cells HIF-2a reporter, luciferase luminescence, overnight. inhibition, % at 18.8 µM. 360,000 tested, 0.72% active. AID 624352;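 active means inhibition of the luminescence signal of 40% or more relative to plate controls, in a single-dose primary screen at 18.75 µM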
KKLEB tox: counter-screen for CF NF-kB inhibitors: cytotoxicity. KKLEB CF airway cells viability, ATPlite luminescence, overnight; active compounds read low; cells stimulated with P. aeruginosa culture filtrate. activity change (cytotoxicity), % at 5 µM. 360,000 tested, 0.36% active. AID 602141;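 active means corrected activity change at or below -50% at 5 µM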
Peg3 prom inh: Peg3 promoter activity inhibition. HeLa PEG-Prom luciferase reporter, luminescence, overnight. inhibition, % at 20 µM. 360,000 tested, 1.7% active. AID 588405;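 active means inhibition of at least 50% at 20 µM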
Active calls of the source: *; / = not tested or not shown.

SMILES | TROY signal inh | CF NFkB block | TWEAK Fn14 block | HIF-2a block | KKLEB tox | Peg3 prom inh
COc1ccc(Nc2ncc(C(=O)N3CCN(c4ccc(F)cc4)CC3)c3ccccc23)cc1 | 23 | 24 | 53* | 7 | -20 | 59*
NS(=O)(=O)c1cccc(NC(=O)CSc2nnc3n2CCCCC3)c1 | 7 | 10 | 0 | 12 | 5 | 3
COc1cc2ccccc2cc1C(=O)Nc1ccc(N2CCN(C(=O)C(C)C)CC2)cc1 | 44 | -30 | 32 | -13 | 6 | 77*
COc1ccccc1-c1cnc(C(O)c2ccc(SC)cc2)[nH]1 (centres undefined) | -14 | -6 | -25 | -24 | -5 | -27
Cc1ccc(S(=O)(=O)NC(=O)Nc2cc(C)no2)cc1 | -12 | 3 | 6 | 13 | -6 | 12
Cc1ccc(C2(C)NC(=O)N(CC(=O)NC(=O)NC(C)C)C2=O)cc1 (centres undefined) | 3 | -23 | 4 | 3 | -8 | -2
CC(C)(C)NCC(O)CON=C1c2ccccc2-c2ccccc21 (centres undefined) | -32 | -23 | -8 | 25 | -1 | 84*
COc1ccc(Nc2cccccc2=O)cc1 | -44 | 17 | -9 | -79 | 10 | -123
CCCCNC(=O)c1cn(C)c2ccc(S(=O)(=O)N3CC(C)CC(C)C3)cc2c1=O (centres undefined) | -25 | 0 | 9 | 8 | 1 | 32
CC(C)C(=O)NC(c1ccc([N+](=O)[O-])cc1)c1c(O)ccc2ccccc12 (centres undefined) | 20 | 10 | 6 | -18 | -37 | 52*
Cc1ccc(Cl)c(NC(=O)COC(=O)c2nn(-c3ccccc3)cc2O)c1Cl | -6 | 0 | -9 | 9 | -5 | -9
COc1ccc2cnn(CCOc3ccccc3)c(=O)c2c1OC | 33 | 1 | 51* | -96 | -7 | -260
Cc1ccc(C(=O)NCCSC(C)(C)C)cc1 | 16 | 10 | 52* | -53 | 2 | -100
Nc1nc(SCC(=O)Nc2cc(Cl)c(Cl)cc2Cl)n[nH]1 | -17 | -2 | 5 | -53 | 26 | -21
C/C(=N\Nc1nnc(-c2ccccc2)c(-c2ccccc2)n1)c1cccc([N+](=O)[O-])c1 | -18 | 34 | 2 | 10 | -51* | 19
Cc1cccnc1NC(=O)c1cc2ccccc2oc1=O | -3 | -1 | 80* | -85 | -7 | -64
CS(=O)(=O)N1CCN(c2ccc([N+](=O)[O-])c(NCc3ccccc3)c2)CC1 | / | 6 | 75* | 14 | -5 | 28
COc1ccc(C(=O)Nc2ccc(NC(=O)c3cc(OC)c(OC)c(OC)c3)cn2)cc1 | -13 | 7 | 14 | 10 | -3 | -6
Cc1nn2cc(-c3ncc(C(F)(F)F)cc3Cl)cnc2c1Br | 56* | 3 | 51* | -57 | 0 | -67
COCCn1c(C)cc(C(=O)COC(=O)c2ccc(-n3nc(C)cc3C)cc2)c1C | 25 | -9 | 10 | 3 | -3 | -22
COc1ccc(N/N=C(\C#N)C(=N)N2CCCCC2)cc1 | 7 | 12 | -7 | -222 | -8 | -212
COc1ccc(-c2ccc(C(=O)C3CC3)cc2)cc1 | -59 | -13 | 3 | -293 | -3 | -263
COc1ccc(-n2cc(C(=O)c3ccccc3O)cn2)cc1 | 48 | 1 | 61* | -72 | -10 | -33
CCOc1ccc(S(=O)(=O)NCCSCc2ccco2)cc1 | 0 | -1 | 11 | 7 | 1 | 14
CCOC1=C2[C@@H](CN(S(=O)(=O)c3ccc(C)cc3)[C@H]2c2cccc3ccccc23)[C@H]2C(=O)N(C3CCCCC3)C(=O)[C@H]2C1 | 28 | 0 | 6 | -17 | 0 | 4
SMILES | TROY signal inh | CF NFkB block | TWEAK Fn14 block | HIF-2a block | KKLEB tox | Peg3 prom inh
CC(NC(=O)c1ccc(F)cc1)c1ccc2c(c1)CCCC2 (centres undefined) | 53* | -5 | 20 | -56 | 0 | -73
CCN1CCN(C(=O)CCc2nnc3ccc(N4CCN(c5cccc(OC)c5)CC4)nn23)CC1 | 6 | -2 | -29 | 0 | -2 | -2
Cc1cccc(NC(=O)CN2CCN(C(=O)CN3C(=O)NC4(CC(C)CC(C)(C)C4)C3=O)CC2)c1C (centres undefined) | -4 | 6 | 7 | 18 | 3 | -6
c1ccc(OCCNc2nc(NCC3CC3)nc3cc(-c4ccccc4)sc23)cc1 | -35 | 15 | 31 | -218 | -29 | 47
Cc1cc(C)c(/C=N/NC(=O)c2nnn(-c3nonc3N)c2CN2CCC(C)CC2)c(C)c1 | 34 | 8 | -3 | 0 | 7 | 31
CN1/C(=C\C(=O)c2ccco2)C(C)(C)c2ccccc21 | 36 | 2 | 61* | -19 | -34 | -37
CC(=O)c1cccc(NC(=O)Nc2ccc3c(c2)N(C)C(=O)CS3)c1 | 68* | 61* | 82* | -55 | -15 | 29
CCc1nc2ccc(C(=O)NCCCN3CCCC3=O)cn2c1N(CC)C(=O)NCCc1ccccc1 | -14 | -8 | 5 | -62 | 2 | -44
CC(C)C1C(=O)N(Cc2cn(Cc3ccco3)nn2)CCS(=O)(=O)N1Cc1ccc(-c2ccccc2)cc1 (centres undefined) | 10 | 32 | 34 | -19 | 5 | -8
CCCCN(C)C(=O)C1CCCN(S(=O)(=O)c2ccc3c(c2)CC(C)N3C(=O)C2CC2)C1 (centres undefined) | 15 | -1 | -5 | 20 | -2 | 17
NC(=O)CC(NC(=O)Cc1ccc(Br)cc1)c1ccc(N2CCC(Cc3ccccc3)CC2)c([N+](=O)[O-])c1 (centres undefined) | -2 | 31 | -51 | 12 | -42 | 51*
Cc1cc(C)cc(C(O)c2ncc(-c3ccc(F)cc3)[nH]2)c1 (centres undefined) | 1 | -27 | 2 | 11 | 17 | 14
CCCCC(=O)N/N=C/c1ccc(Sc2cccc3cccnc23)o1 | -9 | 16 | 107* | -17 | -11 | 2
O=C(NNc1ccc(F)cc1F)c1c(F)cccc1Cl | -11 | 9 | 58* | 16 | -21 | 20
CCN(CC(=O)Nc1c(F)cccc1F)C(=O)C1CC(=O)N(CCc2ccc(OC)c(OC)c2)C1 (centres undefined) | -13 | 3 | -6 | 5 | -16 | -1
CCOC(=O)c1ccc(Nc2nc(C(=O)OCC)nc3ccccc23)cc1 | 7 | 2 | 23 | -20 | -2 | 32
CCOc1ccc(NC2=CC(=O)C(=O)c3ccccc32)cc1 | 1 | 80* | -8 | -106 | -13 | -54
NC(=O)COC(=O)c1ccccc1Nc1ccc(SC(F)F)cc1 | -48 | -18 | -24 | -139 | 6 | -131
CC(c1ccco1)N(C(=O)c1cccc(Br)c1)c1ccccn1 (centres undefined) | -87 | -20 | -6 | -267 | 4 | -40
COc1ccc(/C(N)=N/OC(=O)CN(C)S(=O)(=O)c2ccc(C)cc2)cc1 | 17 | -2 | 68* | 8 | 1 | 7
CN1CCN(c2ccc(S(=O)(=O)N3CCCCC3)cc2NC(=O)/C=C/c2ccc(Cl)c([N+](=O)[O-])c2)CC1 | 7 | 24 | 4 | 6 | -13 | 104*
